Assay outcomes as filed in PubChem BioAssay.
Hits are enriched below; roughly 12% of the tested compounds scored in any of these assays.
HCV inh = HCV inhibition. 3.4% of 340,000 active. Huh7.5.1 HCVcc-Cre infection, luciferase reporter, 44 h. Potency, µM (highest dose often 41.8 µM), usual class: inhibitors. AID 651820
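After 44 h co-culture of compound, cells and HCVcc-Cre (~0.5 moi), substrate is added for 15 min at room temperature and luciferase measured over 15 sec. Cells were seeded at 1,000/well and pre-cultured 4 h.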
NS1 function inh = blocks influenza NS1 protein function; 0.4% of 270,000 active; Potency, µM (top dose mostly 46.1 µM); calls by dose curve; note: actives are rising curves; nearly all actives have a fitted effect of over 50% in size
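Compounds were scored for reversing the slow growth caused by influenza A NS1 in S. cerevisiae, measured by optical density at 600 nm. Assay medium contained 2% galactose at pH 6.0; NS1-free yeast of the same strain were the positive control.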
AMA1 RON2 block = AMA1-RON2 (P. falciparum) interaction inhibition; Potency, µM (titrated, usually from 58.2 µM), usual class: inhibitors; AlphaScreen AMA1-biotinylated RON2 peptide binding; 0.2% of 360,000 active; note: nearly all actives have a fitted effect of over 45% in size
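AMA1 (3D7) with his tag at 25 nM final met compounds first, then biotinylated RON2 peptide at 25 nM; detection used donor plus acceptor beads, 10 µg/mL apiece, read by AlphaScreen after 30 min at room temperature.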
Pf growth 96h = inhibits malaria parasite growth, 96 h | P. falciparum luciferase reporter growth, 96 h | Potency, µM (top dose mostly 28.7 µM), most hits filed as inhibitors | 6.9% of 320,000 active | AID 504834
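Readout is luminescence from an integrated firefly luciferase in P. falciparum. Red cells, 2% hematocrit and 0.05% parasitemia final, were cultured with compound through two parasite generations (96 hours) at 37 C, 5% CO2.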
SARS PLP yeast = blocks SARS-CoV papain-like protease in a yeast assay; 0.19% of 330,000 active; S. cerevisiae expressing SARS-CoV PLpro, growth rescue; Potency, µM (highest dose often 32.9 µM), actives largely listed as activators; calls by dose curve; note: nearly all actives have a fitted effect of over 55% in size
Pf growth 48h = P. falciparum growth inhibition at 48 hours (one generation); P. falciparum luciferase growth in erythrocytes, 48 h; Potency, µM (titrated, usually from 28.7 µM), actives largely listed as inhibitors; 5.9% of 310,000 active; AID 504832
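Here the parasites carry a stable luciferase gene and grow inside erythrocytes in Albumax-based RPMI medium with compound for one erythrocytic cycle. Activity is scored as loss of luminescent signal.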
A number is an active result; - = inactive; ? = inconclusive; . = not tested or not shown; [ ] = another dose, or the depositor's remark. Unless noted, calls come from the whole dose curve; as a rule, active = well fitted curve in the direction sought with a large enough effect; inconclusive = small, poorly fitted or top-dose-only effect, or another doubt; inactive = no such curve, though single readings can be large; an effect the other way counts as inactive or inconclusive.

SMILES | HCV inh | NS1 function inh | AMA1 RON2 block | Pf growth 96h | SARS PLP yeast | Pf growth 48h
O=C(NCc1ccccc1)Nc1cccn(Cc2ccccc2)c1=O | ? | - | - | - | - | -
O=C(NCc1ccccc1)C1CCCN1S(=O)(=O)c1cccc2cccnc12 (stereo unspecified) | - | - | - | 4.7µM | - | -
O=C(CCCNC(=O)c1ccc(Cl)cc1)NCc1ccccc1F | - | - | - | - | - | -
CCOC(=O)C1(CC2CC2)CCN(C(=O)c2cc(C)nc3ccc(CC)cc23)CC1 | - | - | - | 2.1µM | - | ?
COC(=O)c1cc(C(=O)c2cccc(Cl)c2Cl)cn1C | - | - | - | - | - | -
S=c1sscc1-c1ccccc1 | - | . | 20µM | . | . | .
Cc1ccc(-c2nc(CS(=O)CC(=O)NCCCN3CCN(Cc4ccccc4)CC3)c(C)o2)cc1 (stereo unspecified) | 10µM | - | - | 6.6µM | - | ?
CCCOC(=O)c1ccccc1O | . | . | . | - | . | -
Cc1ccc(NC(=O)CSc2nnc(-c3ccccn3)n2N)c(Br)c1 | - | - | ? | - | - | -
CCCCn1c(=O)[nH]c2nc3cc(NC(C)=O)ccc3nc2c1=O | - | - | - | - | - | 15µM
CC1=C(C(N)=O)C(c2cccs2)NC(=O)N1 (stereo unspecified) | - | - | - | - | - | ?
N#Cc1ccc(S(=O)(=O)N2CCC(C(=O)N3CCN(Cc4ccc5c(c4)OCO5)CC3)CC2)cc1 | 10µM | . | - | ? | - | ?
Cc1cc(C)nc(SCC(=O)NC2CCCCC2C)n1 (stereo unspecified) | - | . | - | - | - | -
CCOC(=O)c1cnn(-c2ccc(Cl)cc2)c1C1CCN(C(=O)OC(C)(C)C)CC1 | 13µM | - | ? | - | - | .
CN(C)c1ccc(N=Nc2ccccc2C(=O)OCC(=O)NCC2CCCCC2)cc1 | - | - | 11µM | - | - | ?
COc1cccc(C2c3[nH]c4ccccc4c3C[C@H]3C(=O)N(C4CCN(Cc5ccccc5)CC4)CC(=O)N23)c1 (stereo partly specified) | ? | - | - | 3.7µM | - | 4.7µM
COc1ccc(/C=C2\SC(=O)N(CCC(=O)Nc3ccccc3)C2=O)cc1OC | - | - | - | - | - | -
CC(=O)NS(=O)(=O)c1ccc(NC(=O)/C=C/c2ccc(C)o2)cc1 | - | - | - | 4.65µM | - | -
C#CC[N+](C)(C)CC#Cc1ccc(C)cc1 | - | . | - | ? | - | 1.9µM
Cc1ccccc1-n1ncc2c([N+](=O)[O-])cc([N+](=O)[O-])cc21 | 7.94µM | ? | ? | ? | - | 9.28µM
CCOP(=O)(OCC)C(NC(=O)Nc1ccc(Cl)cc1)c1ccccc1 (stereo unspecified) | - | - | -[11.6 µM] | - | - | ?
Cc1ccc(C2CC(=O)NC(SCC(N)=O)=C2C#N)s1 (stereo unspecified) | - | . | - | - | - | -
O=c1nc2ccccn2c2ccc(S(=O)(=O)N3CCCCC3)cc12 | - | - | - | 6.57µM | - | 5.86µM
Cc1ccc2ccc3ccc(C)nc3c2n1 | 0.32µM | - | - | - | - | 0.23µM
O=C(Nc1ccn(CCCNCCCN2CCCC2=O)c(=O)n1)OCc1ccccc1 | -[8.37 µM] | . | - | . | . | .
SMILES | HCV inh | NS1 function inh | AMA1 RON2 block | Pf growth 96h | SARS PLP yeast | Pf growth 48h
O=C(CSc1nc(=O)n2ccccc2n1)N1N=C(c2cccs2)CC1c1ccc(F)cc1 (stereo unspecified) | ? | . | - | ? | - | ?
COc1ccc(CCn2c(=N)c(C(=O)N3CCN(C)CC3)cc3c(=O)n4ccccc4nc32)cc1 | - | - | - | ? | - | .
O=C(NCCc1ccccc1)c1n[nH]c(=O)c2ccccc12 | - | - | - | - | - | -
O=[N+]([O-])c1ccc(-c2cnc(SC(c3ccccc3)c3ccccc3)[nH]2)cc1 | ? | - | ? | 7.38µM | - | ?
C=CCN=C1N[C@@H](c2ccccc2)C(C(=O)OC)=C(C)N1CC | - | - | - | ? | - | -
N=C(N)c1ccc(/C=C/c2ccc(C(=N)N)cc2O)cc1 | - | - | - | 0.076µM | - | 1.1µM
Cc1ccc(-n2c(SCC(=O)NCCN3C(=O)CSC3=O)nnc2-c2ccccc2F)cc1 | - | - | - | 15µM | - | -
Cc1cc(C)cc(-n2nnc(C(=O)NCc3ccccc3)c2N)c1 | - | - | - | ? | - | 13µM
CCc1nc(C)ccc1OC(=O)C12CC3CC(CC(C3)C1)C2 | - | - | - | 0.59µM | - | -
O=C(NCc1ccccc1Cl)C1CCN(C(=O)c2ccco2)CC1 | - | - | - | ? | - | -
CCC1=Nc2cc(C(=O)NCCCN3CCOCC3)ccc2Sc2ccccc21 | ? | - | - | ? | - | ?
CCOC(=O)C1=C(C)N=C2SC(C(=O)OC)=CC(=O)N2C1c1cc(OC)c(OC)c(OC)c1 (stereo unspecified) | - | ? | - | - | - | 4.7µM
CCN(CC)S(=O)(=O)c1ccc(N2CCOCC2)c(NC(=O)c2ccco2)c1 | - | . | - | . | - | .
COc1cc(/C=N/Nc2ncc(C(F)(F)F)cc2Cl)cc(OC)c1O | - | - | - | - | - | -
CN1CCN(C(=O)c2cc3c(s2)-c2ccccc2S(=O)(=O)C3)CC1 | - | - | - | - | - | -
Cc1ccccc1N1CCN(CC(=O)Nc2ccccc2C(=O)NC2CC2)CC1 | ? | . | - | ? | - | ?
COC(=O)c1cccnc1Oc1ccccc1 | - | - | - | 0.657µM | - | ?
Cc1ccccc1Cn1c(CN2CCN(C(=O)c3ccco3)CC2)nc2c1c(=O)n(C)c(=O)n2C | - | - | - | ? | - | ?
CN1CCN(c2ccc(S(=O)(=O)N3CCOCC3)cc2NC(=O)COc2ccc(F)cc2Cl)CC1 | - | - | - | 13µM | - | ?
Cc1ccc2c(=O)n3c(nc2c1)C(CC(C)C)NC(=O)c1ccc(Cl)cc1-3 (stereo unspecified) | - | . | . | . | - | .
O=S(=O)([N-]c1nc2ccccc2nc1-[n+]1ccc(CCCc2ccccc2)cc1)c1cccs1 | - | - | - | 5.22µM | - | 7.38µM
CCc1ccc2c(CN3CCN(S(=O)(=O)c4ccccc4F)CC3)cc(=O)oc2c1 | 13µM | . | - | . | - | .
Cc1cc2oc(=O)cc(CN3CCC(C)CC3)c2cc1C | - | - | - | ? | - | ?
O=[N+]([O-])c1ccc(N2CCCC2)cc1N1CCCC1 | 2.51µM | - | ? | - | - | -
COc1ccc2ccccc2c1CN1CCN(C(=O)c2ccco2)CC1 | ? | - | - | - | - | 6.57µM
CC(=O)N1C(=O)N(C(C)=O)C2C1N(C)C(=O)N2C(C)=O (stereo unspecified) | - | - | - | - | - | -
